Assay results reported in PubChem BioAssay (NCI).
This is part of a sample that, as a whole, favours compounds with a hit. Of some 83,000 tested, about 20% had one in any assay.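 Negative percent growth values reflect cell death: -40 means 40% of the cells present at the start died, and -100 means all died.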 Calls of active or inactive are those of the source. How the source made its calls: active means growth percent below 10; inactive means the rest.

Experiments:
Assay in all cases: NCI-60 one-dose screen, 48 h (100 = growth as untreated, 0 = no growth, -100 = all killed)
NCI-H226 lung = conditions: 10 µM
NCI-H322M lung = conditions: 10 µM unless noted
NCI-H460 lung = conditions: 10 µM unless noted
HOP-92 NSCLC = conditions: 10 µM unless noted
NCI-H522 lung = conditions: 10 µM
786-0 renal = conditions: 10 µM unless noted
COLO 205 colon = conditions: 10 µM unless noted
HOP-62 NSCLC = conditions: 10 µM unless noted
A549/ATCC NSCLC = conditions: 10 µM unless noted

Measured: growth

Cc1nc2cc(Nc3nc(NCCO)nc(Nc4ccc(F)cc4)n3)ccc2n1Cc1ccccc1
inactive: NCI-H226 lung 91.6% | NCI-H322M lung 98.9% | NCI-H460 lung 83.5% | HOP-92 NSCLC 49.9% | NCI-H522 lung 85.6% | 786-0 renal 94.7% | COLO 205 colon 94.5%

COc1cc(C2=NN(c3ccc(S(N)(=O)=O)cc3)C(c3ccc(Cl)cc3)C2)cc(OC)c1OC (stereo not given)
inactive: NCI-H226 lung 55.6% | HOP-62 NSCLC 60.6% | NCI-H460 lung 25.8% | HOP-92 NSCLC 23.3% | NCI-H522 lung 44.9% | A549/ATCC NSCLC 26.2% | 786-0 renal 66.5% | COLO 205 colon 48.5%

C=C(C)CCCC(C)CC#N (stereo not given)
inactive: NCI-H226 lung 99.4% | HOP-62 NSCLC 90.7% | NCI-H460 lung 107% | HOP-92 NSCLC 95.1% | NCI-H522 lung 90.3% | A549/ATCC NSCLC 99.9% | 786-0 renal 97.3%

O=C1CC2c3cc(-c4cc5ccccc5o4)ccc3CCN2C(=O)N1c1ccccc1 (stereo not given)
inactive: NCI-H226 lung 93.5% | HOP-62 NSCLC 82.9% | NCI-H460 lung 87.6% | HOP-92 NSCLC 47.2% | NCI-H522 lung 69.9% | A549/ATCC NSCLC 80% | 786-0 renal 92.8% | COLO 205 colon 96.2%

COc1cccc(-c2ccc3c(c2)C2CCN(Cc4ccccc4)C3C2)c1 (stereo not given)
inactive: NCI-H226 lung 99.2% | HOP-62 NSCLC 72.2% | NCI-H460 lung 93.5% | HOP-92 NSCLC 41% | NCI-H522 lung 55.1% | A549/ATCC NSCLC 71.2% | 786-0 renal 77.4%

O=C(COc1cccc(/C=C2\COc3ccccc3C2=O)c1)c1ccccc1
active: NCI-H522 lung -41.9%
inactive: NCI-H226 lung 68.7% | HOP-62 NSCLC 98% | NCI-H460 lung 104% | HOP-92 NSCLC 91.5% | A549/ATCC NSCLC 89.2% | 786-0 renal 88.8%

O=C(Nc1ccccc1O)c1ccc(NS(=O)(=O)c2cccc3cccnc23)cc1
inactive: NCI-H226 lung 50.3% | NCI-H322M lung 48.3% | HOP-62 NSCLC 38.3% | NCI-H460 lung 40.2% | NCI-H522 lung 37.7% | A549/ATCC NSCLC 51.1% | 786-0 renal 71.9% | COLO 205 colon 47.8%

CCCCCCCCCCCCCCNc1nc(CO)ncc1-c1ccc(C(F)(F)F)cc1
inactive: NCI-H226 lung 101% | HOP-62 NSCLC 92.9% | NCI-H460 lung 105% | HOP-92 NSCLC 89.6% | NCI-H522 lung 90.6% | A549/ATCC NSCLC 98.9% | 786-0 renal 97.3% | COLO 205 colon 108%

COc1ccc(-c2c3c(N)c4c(nc3nc3c2c(C)nn3-c2ccccc2)CCCCC4)cc1
inactive: NCI-H226 lung 99.4% | HOP-62 NSCLC 84.6% | NCI-H460 lung 82.8% | HOP-92 NSCLC 32.2% | NCI-H522 lung 50.2% | A549/ATCC NSCLC 81.3% | 786-0 renal 79.2% | COLO 205 colon 74.3%

CCOC(=O)c1cc2c(n(C)c1=O)-c1cnn(-c3ccc(OC)cc3)c1CC2
inactive: NCI-H226 lung 107% | HOP-62 NSCLC 108% | NCI-H460 lung 108% | HOP-92 NSCLC 104% | NCI-H522 lung 83.3% | A549/ATCC NSCLC 98.2% | 786-0 renal 101% | COLO 205 colon 109%

CCCC1=NNC(=O)C1
inactive: NCI-H226 lung 108% | HOP-62 NSCLC 99% | NCI-H460 lung 109% | HOP-92 NSCLC 90.7% | NCI-H522 lung 94% | A549/ATCC NSCLC 95.9% | 786-0 renal 95.8%

CCCCC/C=C\C/C=C/CCCCCCCCNC(=O)Nc1ccc([N+](=O)[O-])cc1
active: HOP-92 NSCLC -1.17%
inactive: NCI-H226 lung 93.5% | NCI-H322M lung 120% | NCI-H460 lung 84.4% | NCI-H522 lung 41.5% | 786-0 renal 102% | COLO 205 colon 95%

O=C1C2CC3C(CC2C(=O)[N]1[Sn]([c]1ccccc1)([c]1ccccc1)[c]1ccccc1)C1(Cl)C(Cl)=C(Cl)C3(Cl)C1(Cl)Cl (stereo not given)
active: NCI-H226 lung -43.5% | HOP-62 NSCLC -92.1% | NCI-H460 lung -81.6% | HOP-92 NSCLC -96.1% | NCI-H522 lung -94.2% | A549/ATCC NSCLC -97.2% | 786-0 renal -86.2% | COLO 205 colon -86.7%

CCCCNNC(=O)c1ccc(Br)cc1
inactive: NCI-H226 lung 62.5% | NCI-H322M lung 59.3% | HOP-62 NSCLC 55.5% | NCI-H460 lung 50.1% | A549/ATCC NSCLC 57.6% | 786-0 renal 79% | COLO 205 colon 46.1%

COc1ccc(-n2ncc3c4nc(OC)c(S(=O)(=O)c5ccccc5)cc4ccc32)cc1
inactive: NCI-H226 lung 45.3% | HOP-62 NSCLC 47.5% | NCI-H460 lung 78.9% | HOP-92 NSCLC 26.7% | NCI-H522 lung 61.3% | A549/ATCC NSCLC 71.3% | 786-0 renal 47.2%

O=C(Nc1ccc(F)cc1)c1ccc(C(=O)Nc2ccc(F)cc2)cc1
inactive: NCI-H226 lung 99.5% | HOP-62 NSCLC 98.2% | NCI-H460 lung 105% | HOP-92 NSCLC 105% | NCI-H522 lung 111% | A549/ATCC NSCLC 98.9% | 786-0 renal 98.8% | COLO 205 colon 114%

COc1ccc(-c2nc3sc(C)cn3c2/C=C/C(=O)c2cc(OC)c(OC)c(OC)c2)cc1
inactive: NCI-H226 lung 76.9% | NCI-H322M lung 76.1% | NCI-H460 lung 50.5% | HOP-92 NSCLC 46.2% | NCI-H522 lung 37.8% | A549/ATCC NSCLC 57.1% | 786-0 renal 48.2% | COLO 205 colon 67.9%

O=[N+]([O-])c1ccc(C=C2C(Cl)=C(Cl)C(Cl)=C2Cl)cc1
inactive: NCI-H226 lung 62.7% | NCI-H322M lung 121% | NCI-H460 lung 90.6% | NCI-H522 lung 46.1% | A549/ATCC NSCLC 92.1% | 786-0 renal 19.8% | COLO 205 colon 54%

COc1ccc(/C=C2\CN(Cc3cn(CCCNc4ccnc5cc(Cl)ccc45)nn3)C/C(=C\c3ccc(OC)c(OC)c3)C2=O)cc1OC
inactive: HOP-92 NSCLC 25.5%
active: NCI-H226 lung -52.4% | HOP-62 NSCLC -1.63% | NCI-H460 lung -5.13% | NCI-H522 lung 0.468% | A549/ATCC NSCLC 5.33% | 786-0 renal -1.83% | COLO 205 colon 1.93%

Cn1c2ccccc2c2nn(C(=O)c3ccccc3)c(=O)nc21
inactive: NCI-H226 lung 96.2% | NCI-H322M lung 99.6% | HOP-62 NSCLC 115% | NCI-H460 lung 105% | NCI-H522 lung 99% | A549/ATCC NSCLC 116% | 786-0 renal 107% | COLO 205 colon 118%

C=CC[P+](c1ccccc1)(c1ccccc1)c1ccccc1
inactive: NCI-H226 lung 74.1% | HOP-62 NSCLC 81.7% | NCI-H460 lung 53.5% | HOP-92 NSCLC 25.4% | NCI-H522 lung 15.1% | A549/ATCC NSCLC 69.6% | 786-0 renal 84.5% | COLO 205 colon 32.8%

CN1CCc2cccc3c2C1Cc1ccc(O)c(O)c1-3 (stereo not given)
inactive: NCI-H226 lung 80.8% | HOP-62 NSCLC 87.8% | NCI-H460 lung 111% | HOP-92 NSCLC 106% | NCI-H522 lung 39.5% | A549/ATCC NSCLC 95.6% | 786-0 renal 86.2% | COLO 205 colon 90.5%

Cc1cc(C)c(S(=O)O)c(C)c1
inactive: NCI-H226 lung 99% | NCI-H322M lung 124% | NCI-H460 lung 109% | HOP-92 NSCLC 93.1% | NCI-H522 lung 101% | A549/ATCC NSCLC 109% | 786-0 renal 112% | COLO 205 colon 126%

COc1cc(/C=C/c2cc(/C=C/c3ccc(O)c(OC)c3)n(-c3ccccc3)n2)ccc1O
active: NCI-H226 lung -8.19% | NCI-H322M lung -3.64% | HOP-62 NSCLC -67.7% | NCI-H460 lung 0.0675% | NCI-H522 lung -30.2% | A549/ATCC NSCLC 8.4% | 786-0 renal -76.7% | COLO 205 colon -84.1%

Brc1ccc(Br)nn1
active: NCI-H226 lung -26.8% | NCI-H322M lung -97.4% | NCI-H460 lung -21.9% | HOP-92 NSCLC -64.7% | NCI-H522 lung -33.2% | A549/ATCC NSCLC 5.91% | 786-0 renal -81%

Cc1ccc2c(N/N=C\c3ccco3)cc(C)nc2n1
inactive: NCI-H226 lung 77.6% | HOP-62 NSCLC 83.3% | NCI-H460 lung 34.1% | HOP-92 NSCLC 40.4% | NCI-H522 lung 88.6% | A549/ATCC NSCLC 46.4% | 786-0 renal 49.2%
active: COLO 205 colon 8.81%

COc1ccc(-n2ncc3c2ccc2cc(S(=O)(=O)c4ccccc4)c(=O)n(C)c23)cc1
inactive: NCI-H226 lung 52.6% | HOP-62 NSCLC 72.5% | NCI-H460 lung 88.8% | HOP-92 NSCLC 37.2% | NCI-H522 lung 33.2% | A549/ATCC NSCLC 86.8% | 786-0 renal 82.3% | COLO 205 colon 108%

ONc1nc(NO)c2[nH]cnc2n1
inactive: NCI-H226 lung 82.8% | HOP-62 NSCLC 83.9% | NCI-H460 lung 86.7% | HOP-92 NSCLC 80.8% | NCI-H522 lung 97% | A549/ATCC NSCLC 101% | 786-0 renal 86.9%

COc1nc2c(cc1S(=O)(=O)c1ccccc1)CCc1c-2cnn1-c1cccc(Cl)c1
inactive: NCI-H226 lung 80.3% | HOP-62 NSCLC 90.7% | NCI-H460 lung 80.6% | HOP-92 NSCLC 46.6% | NCI-H522 lung 75.6% | A549/ATCC NSCLC 66.2% | 786-0 renal 72.8% | COLO 205 colon 103%

COc1ccc(NC(=O)COc2ccccc2)c(C(N)=O)c1
active: NCI-H522 lung 6.28% | COLO 205 colon -12.1%
inactive: NCI-H226 lung 71.6% | NCI-H322M lung 59.3% | HOP-62 NSCLC 20.3% | NCI-H460 lung 11.2% | A549/ATCC NSCLC 24.8% | 786-0 renal 35.2%

Cc1ccc(N(CSc2ccc(Cl)cc2)CSc2ccc(Cl)cc2)cc1
inactive: NCI-H226 lung 71.9% | NCI-H322M lung 64.1% | NCI-H460 lung 14.3% | HOP-92 NSCLC 56.8% | NCI-H522 lung 39.3% | 786-0 renal 51.5% | COLO 205 colon 118%

Cn1c2c(cc(S(=O)(=O)c3ccccc3)c1=O)CCc1c-2cnn1-c1ccccc1Cl
active: NCI-H522 lung -72.1%
inactive: NCI-H226 lung 117% | HOP-62 NSCLC 113% | NCI-H460 lung 106% | HOP-92 NSCLC 90.8% | A549/ATCC NSCLC 86.7% | 786-0 renal 102% | COLO 205 colon 113%

Cn1c2ccc(Cl)cc2c2nn(C(=O)c3ccccc3)c(=O)nc21
inactive: NCI-H226 lung 93.7% | NCI-H322M lung 106% | HOP-62 NSCLC 101% | NCI-H460 lung 105% | NCI-H522 lung 101% | A549/ATCC NSCLC 113% | 786-0 renal 113% | COLO 205 colon 123%

CCOC(=O)C(CC(c1ccccc1)N1CCCCC1)[N+](=O)[O-] (stereo not given)
inactive: NCI-H226 lung 82.9% | NCI-H322M lung 88.5% | NCI-H460 lung 68% | HOP-92 NSCLC 78.4% | NCI-H522 lung 59.4% | A549/ATCC NSCLC 76.4% | 786-0 renal 93.3% | COLO 205 colon 108%
